# Test results from PubChem BioAssay.
# The source made the active and inactive calls.
# Key:
# [1] = test system: Plasmodium falciparum Sir2 (PF13_0152, Sir2A); experiment: pfSir2 binders on small-molecule microarrays, primary screen, biochemical, small-molecule microarray, 635 nm fluorescence (AID 1098); conditions: small-molecule microarray binding, fluorescence 635 nm; higher = more signal;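 note: score merges spot fluorescence intensity with its signal-to-noise ratio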
# [2] = small-molecule microarray binders of probe aDKK1, primary screen, biochemical, biotinylated probe, 635/667 nm fluorescence (AID 1099); conditions: higher = more signal;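 note: score merges 667nm spot fluorescence with signal to noise across triplicate slides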
# [3] = small-molecule microarray binders of probe aCHRDL2, primary screen, biochemical, biotinylated probe, 635/667 nm fluorescence (AID 1100); conditions: higher = more signal
# [4] = splicing luciferase reporter signal modulators, primary screen, spliceosome inhibition project, cell-based, HEK293, splice +/- reporter (AID 1101); conditions: luminescence, 24 h, higher = more signal, called active from +8 up or from −8 down;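 note: HEK293 cells carrying a splicing-competent luciferase reporter gene; test concentration not given here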
# [5] = target: Fibroblast growth factor 10 (Homo sapiens) (UniProt O15520); experiment: FGF10 binders on small-molecule microarrays, primary screen, biochemical, small-molecule microarray, 635 nm fluorescence (AID 1102); conditions: FGF10 binding, fluorescence 635 nm, higher = more signal
# Sequence of Fibroblast growth factor 10 (Homo sapiens) (O15520 whole entry, looked up): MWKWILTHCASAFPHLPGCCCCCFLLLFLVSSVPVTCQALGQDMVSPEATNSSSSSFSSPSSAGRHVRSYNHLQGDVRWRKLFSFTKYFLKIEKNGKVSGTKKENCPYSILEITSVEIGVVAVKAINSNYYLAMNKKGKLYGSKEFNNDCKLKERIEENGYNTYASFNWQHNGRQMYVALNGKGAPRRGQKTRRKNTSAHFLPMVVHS
# [6] = test system: glycogen synthase kinase-3 (GSK3A per assay name; protocol says GSK3B); experiment: GSK3 binders on small-molecule microarrays, primary screen, biochemical, small-molecule microarray, 635 nm fluorescence, GSK3A (AID 1103); conditions: small-molecule microarray binding, fluorescence 635 nm; higher = more signal; note: the record names both GSK3A and GSK3B
# [7] = target: Epidermal growth factor receptor (Homo sapiens) (UniProt P00533); experiment: EGFR binders on small-molecule microarrays, primary screen, biochemical, small-molecule microarray, 635 nm fluorescence (AID 1104); conditions: EGFR binding, higher = more signal;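 note: score merges 667 nm emission intensity with spot signal to noise over triplicate slides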
# Sequence of Epidermal growth factor receptor (Homo sapiens) (P00533 whole entry, looked up): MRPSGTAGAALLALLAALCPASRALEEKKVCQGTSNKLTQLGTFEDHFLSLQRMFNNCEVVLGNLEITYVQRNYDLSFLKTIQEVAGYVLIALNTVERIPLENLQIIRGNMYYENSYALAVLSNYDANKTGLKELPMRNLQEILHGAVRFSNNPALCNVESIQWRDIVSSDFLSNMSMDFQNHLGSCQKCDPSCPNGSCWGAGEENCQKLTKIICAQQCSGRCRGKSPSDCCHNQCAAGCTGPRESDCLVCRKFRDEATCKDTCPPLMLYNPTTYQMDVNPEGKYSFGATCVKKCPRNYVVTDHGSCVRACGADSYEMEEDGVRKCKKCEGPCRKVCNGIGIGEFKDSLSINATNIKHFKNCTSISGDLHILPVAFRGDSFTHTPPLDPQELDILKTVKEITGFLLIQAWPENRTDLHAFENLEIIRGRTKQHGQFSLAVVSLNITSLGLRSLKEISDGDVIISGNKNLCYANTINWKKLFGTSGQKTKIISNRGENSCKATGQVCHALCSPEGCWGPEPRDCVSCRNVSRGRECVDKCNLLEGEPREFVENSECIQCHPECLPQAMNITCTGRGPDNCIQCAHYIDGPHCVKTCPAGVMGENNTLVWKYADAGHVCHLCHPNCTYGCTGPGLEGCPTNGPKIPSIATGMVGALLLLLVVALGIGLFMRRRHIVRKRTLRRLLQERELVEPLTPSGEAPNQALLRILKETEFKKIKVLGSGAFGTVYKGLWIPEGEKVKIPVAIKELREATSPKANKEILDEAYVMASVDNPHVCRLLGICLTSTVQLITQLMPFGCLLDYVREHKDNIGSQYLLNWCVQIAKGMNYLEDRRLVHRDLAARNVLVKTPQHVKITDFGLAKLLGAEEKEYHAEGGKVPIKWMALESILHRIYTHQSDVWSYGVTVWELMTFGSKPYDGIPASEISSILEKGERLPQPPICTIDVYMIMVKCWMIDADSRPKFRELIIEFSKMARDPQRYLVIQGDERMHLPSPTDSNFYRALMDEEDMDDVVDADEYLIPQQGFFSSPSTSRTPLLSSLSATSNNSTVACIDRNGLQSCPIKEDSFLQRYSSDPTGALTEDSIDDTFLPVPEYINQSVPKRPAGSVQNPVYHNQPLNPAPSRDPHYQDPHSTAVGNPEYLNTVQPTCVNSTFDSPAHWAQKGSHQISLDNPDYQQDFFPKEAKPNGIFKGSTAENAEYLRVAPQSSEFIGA
# [8] = target: Follistatin-related protein 3 (Homo sapiens) (UniProt O95633); experiment: FSTL3 binders on small-molecule microarrays, primary screen, biochemical, small-molecule microarray, 635 nm fluorescence (AID 1105); conditions: FSTL3 binding, higher = more signal;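 note: score merges emission near 667 nm and signal to noise per printed spot across three slides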
# Sequence of Follistatin-related protein 3 (Homo sapiens) (O95633 whole entry, looked up): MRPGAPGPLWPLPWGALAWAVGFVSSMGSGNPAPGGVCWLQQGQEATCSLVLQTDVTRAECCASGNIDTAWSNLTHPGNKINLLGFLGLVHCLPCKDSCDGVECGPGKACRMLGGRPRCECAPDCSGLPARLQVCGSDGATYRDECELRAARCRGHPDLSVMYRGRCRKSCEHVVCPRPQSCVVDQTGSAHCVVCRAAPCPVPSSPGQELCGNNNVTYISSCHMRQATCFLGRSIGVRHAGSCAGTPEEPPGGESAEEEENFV
# [9] = target: Dickkopf-related protein 1 (Homo sapiens) (UniProt O94907); experiment: DKK1 binders on small-molecule microarrays, primary screen, biochemical, small-molecule microarray, 635 nm fluorescence scan (AID 1106); conditions: DKK1 binding, higher = more signal;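 note: score merges emission near 667 nm with signal to noise over three replicate slides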
# Sequence of Dickkopf-related protein 1 (Homo sapiens) (O94907 whole entry, looked up): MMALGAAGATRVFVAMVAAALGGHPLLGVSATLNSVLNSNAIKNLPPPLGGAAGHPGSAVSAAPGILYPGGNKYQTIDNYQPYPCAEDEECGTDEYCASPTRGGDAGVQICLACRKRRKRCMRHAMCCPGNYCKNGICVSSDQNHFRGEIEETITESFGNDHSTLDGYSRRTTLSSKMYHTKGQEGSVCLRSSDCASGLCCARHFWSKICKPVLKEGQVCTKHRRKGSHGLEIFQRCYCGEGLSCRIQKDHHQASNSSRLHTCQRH
# [10] = test system: Inhibin beta A chain (activin A); experiment: INHBA (activin A) binders on microarrays, primary screen, biochemical, small-molecule microarray, 635 nm fluorescence scan (AID 1107); conditions: small-molecule microarray binding, higher = more signal;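 note: mouse activin A protein probed at 4.33 µg/mL on printed slides; score merges bound-protein fluorescence near 667 nm with spot signal-to-noise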
# [11] = test system: Human papillomavirus type 1a protein E7 (residues 44-93); experiment: HPV1a E7 fragment binders on microarrays, primary screen, biochemical, small-molecule microarray, residues 44-93, 635 nm fluorescence (AID 1108); conditions: small-molecule microarray binding, fluorescence 635 nm; higher = more signal;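 note: E7 fragment applied at 1 µg/mL in TBST for 1 h at 4 C; score combines spot fluorescence with its signal to noise ratio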
# [12] = modulators of HCV replicon luciferase signal, primary screen, HCV replication inhibitor project, Huh7 cells, luciferase reporter (AID 1109); conditions: 48 h, higher = more signal;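 note: huh7 hepatoma cells harbouring a luciferase neomycin HCV replicon reporter; luciferase luminescence as measure of HCV replicon replication; test concentration not given here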
# [13] = target: Left-right determination factor 2 (Homo sapiens) (UniProt O00292); experiment: LEFTY2 binders on small-molecule microarrays, primary screen, biochemical, small-molecule microarray, 635 nm fluorescence scan (AID 1110); conditions: LEFTY2 binding, higher = more signal
# Sequence of Left-right determination factor 2 (Homo sapiens) (O00292 whole entry, looked up): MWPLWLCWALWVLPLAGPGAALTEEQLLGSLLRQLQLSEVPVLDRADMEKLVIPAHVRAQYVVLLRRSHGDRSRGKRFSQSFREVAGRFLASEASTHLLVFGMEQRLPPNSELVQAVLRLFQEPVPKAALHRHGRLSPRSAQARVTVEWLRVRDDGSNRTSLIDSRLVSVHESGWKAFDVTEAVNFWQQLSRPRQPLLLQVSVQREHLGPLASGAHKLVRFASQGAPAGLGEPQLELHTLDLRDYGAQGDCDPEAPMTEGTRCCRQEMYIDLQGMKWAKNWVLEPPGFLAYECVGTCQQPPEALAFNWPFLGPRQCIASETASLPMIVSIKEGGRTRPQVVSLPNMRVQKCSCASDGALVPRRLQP
# [14] = target: Calmodulin-1 (Homo sapiens) (UniProt P0DP23); experiment: CALM1 binders on microarrays, EGTA buffer, profiling panel, biochemical, small-molecule microarray, Cy5-labelled CALM1 (AID 1111); conditions: Cy5-CALM1 binding fluorescence, higher = more signal;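 note: labelled calmodulin applied in Tris saline Tween buffer holding calcium plus EGTA and DTT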
# [15] = target: Calmodulin-1 (Homo sapiens) (UniProt P0DP23); experiment: calcium-bound CALM1 binders on microarrays, profiling panel, artefact control for SMM control-protein annotation, biochemical, small-molecule microarray, Cy5-labelled CALM1, plus calcium (AID 1112); conditions: Cy5-CALM1 binding fluorescence, higher = more signal;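 note: score merges spot fluorescence with signal to noise from triplicate slides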
# [16] = small-molecule microarray binders of probe aWnt5a, primary screen, biochemical, biotinylated probe, 635/667 nm fluorescence (AID 1113); conditions: higher = more signal;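 note: score merges 667 nm fluorescence intensity with signal-to-noise per printed feature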
# [17] = small-molecule microarray binders of probe aShh, primary screen, biochemical, biotinylated probe, 635/667 nm fluorescence (AID 1114); conditions: higher = more signal;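 note: probe is biotin-labelled aShh protein from a stem cell growth factor screen; measures binding of labelled protein to compounds printed on the slide; score merges feature fluorescence at 667 nm with signal-to-noise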
# [18] = small-molecule microarray binders of probe aNog, primary screen, biochemical, biotinylated probe, 635/667 nm fluorescence (AID 1115); conditions: higher = more signal;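 note: probe is biotinylated aNog protein used at 0.15 µg/mL for 1 h at 4 C; z-score combines 667 nm fluorescence of each spot with its signal to noise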
# [19] = target: Torsin-1A-interacting protein 1 (Homo sapiens) (UniProt Q5JTV8); experiment: LAP1 binders from COS7 cell lysate, primary screen, small-molecule microarray, 635/667 nm fluorescence (AID 1116); conditions: COS7-hLAP1 lysate binding, 635 nm fluorescence, higher = more signal
# Sequence of Torsin-1A-interacting protein 1 (Homo sapiens) (Q5JTV8 whole entry, looked up): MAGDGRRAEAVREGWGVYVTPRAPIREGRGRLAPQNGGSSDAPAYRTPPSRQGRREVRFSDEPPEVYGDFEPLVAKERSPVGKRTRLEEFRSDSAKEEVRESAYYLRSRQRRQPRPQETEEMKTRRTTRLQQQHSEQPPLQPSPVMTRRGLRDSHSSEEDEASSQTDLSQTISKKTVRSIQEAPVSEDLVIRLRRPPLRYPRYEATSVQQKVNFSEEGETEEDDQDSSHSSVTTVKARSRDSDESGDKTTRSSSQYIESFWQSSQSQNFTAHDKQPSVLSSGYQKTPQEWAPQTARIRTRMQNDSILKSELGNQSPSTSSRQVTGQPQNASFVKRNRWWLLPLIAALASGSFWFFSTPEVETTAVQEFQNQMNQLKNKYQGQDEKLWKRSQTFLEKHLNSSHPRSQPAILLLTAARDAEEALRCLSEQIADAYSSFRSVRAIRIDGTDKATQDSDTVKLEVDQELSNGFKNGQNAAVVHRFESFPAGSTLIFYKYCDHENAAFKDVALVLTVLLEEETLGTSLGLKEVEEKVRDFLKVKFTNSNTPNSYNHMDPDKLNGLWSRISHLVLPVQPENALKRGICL
# [20] = target: Alpha-bungarotoxin (Bungarus multicinctus) (UniProt P60615); experiment: alpha-bungarotoxin binders on microarray, profiling panel, artefact control for SMM control protein annotation, biochemical, small-molecule microarray, Alexa647 label, 635/667 nm fluorescence (AID 1117); conditions: alpha-BTX-A647 binding fluorescence, higher = more signal
# Sequence of Alpha-bungarotoxin (Bungarus multicinctus) (P60615 whole entry, looked up): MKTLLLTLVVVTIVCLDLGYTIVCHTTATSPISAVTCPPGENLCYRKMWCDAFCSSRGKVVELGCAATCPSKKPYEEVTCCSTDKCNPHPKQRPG
compound,measurement,setting,value
CC(C)(C)OC(=O)CC[C@]1(C(N)=O)N=C(c2ccc(OCCCO)cc2)O[C@H]1c1ccccc1CN=[N+]=[N-],composite z-score,[1],1.62
same,composite z-score,[2],1.11
same,composite z-score,[3],1.2
same,z-score,[4],-0.26 (inactive)
same,composite z-score,[5],1.44
same,composite z-score,[6],1.28
same,composite z-score,[7],-0.643
same,composite z-score,[8],0.0115
same,composite z-score,[9],-0.395
same,composite z-score,[10],0.0976
same,composite z-score,[11],0.6
same,z-score,[12],1.46
same,composite z-score,[13],-0.63
same,composite z-score,[14],2.67
same,composite z-score,[15],1.73
same,composite z-score,[16],-0.096
same,composite z-score,[17],0.84
same,composite z-score,[18],-0.143
same,composite z-score,[19],2.26
same,composite z-score,[20],1.46
C=CCOC(=O)[C@H]1[C@@H]2C(=O)O[C@@H](c3ccccc3)[C@@H](c3ccccc3)N2[C@@H](c2ccc(OCCOC(=O)[C@H]3C[C@H]4C(=O)NCC(=O)N4[C@H]3c3ccc(O)cc3)cc2)[C@]12C(=O)Nc1ccc(I)cc12,composite z-score,[1],1.41
same,composite z-score,[2],-0.144
same,composite z-score,[3],-0.335
same,z-score,[4],0.0882 (inactive)
same,composite z-score,[5],0.669
same,composite z-score,[6],0.821
same,composite z-score,[7],0.63
same,composite z-score,[8],0.915
same,composite z-score,[9],1.12
same,composite z-score,[10],0.236
same,composite z-score,[11],0.429
same,z-score,[12],-1.58
same,composite z-score,[13],0.788
same,composite z-score,[14],0.275
same,composite z-score,[15],0.295
same,composite z-score,[16],-0.1
same,composite z-score,[17],-0.367
same,composite z-score,[18],-0.158
same,composite z-score,[19],0.365
same,composite z-score,[20],-0.303
O=C1OCCC=C[C@H]2OC34C=CCN(CCN5CCOCC5)C(=O)[C@H]3N(CCCO)C(=O)[C@@H]4C12 (stereo not given in full),composite z-score,[1],1.41
same,composite z-score,[2],-0.242
same,composite z-score,[3],0.119
same,z-score,[4],-1.12 (inactive)
same,composite z-score,[5],-0.272
same,composite z-score,[6],-0.869
same,composite z-score,[7],-0.938
same,composite z-score,[8],-0.549
same,composite z-score,[9],-0.0385
same,composite z-score,[10],0.564
same,composite z-score,[11],-0.211
same,z-score,[12],-1.03
same,composite z-score,[13],-0.861
same,composite z-score,[14],-0.572
same,composite z-score,[15],-1.17
same,composite z-score,[16],-0.228
same,composite z-score,[17],-0.144
same,composite z-score,[18],-0.318
same,composite z-score,[19],-0.79
same,composite z-score,[20],-0.386
COC(=O)[C@@]1(Cc2ccc(OC)cc2)[C@H]2c3cc(C(=O)N4CCCC4)n(CCc4ccc(OC)c(Br)c4)c3C[C@H]2CN1C(=O)c1ccccc1,composite z-score,[1],1.31
same,composite z-score,[2],0.801
same,composite z-score,[3],0.904
same,z-score,[4],-0.947 (inactive)
same,composite z-score,[5],0.714
same,composite z-score,[6],-0.199
same,composite z-score,[7],0.0993
same,composite z-score,[8],-0.457
same,composite z-score,[9],-0.858
same,composite z-score,[10],1.03
same,composite z-score,[11],-0.027
same,z-score,[12],0.0171
same,composite z-score,[13],-0.38
same,composite z-score,[14],2.19
same,composite z-score,[15],0.967
same,composite z-score,[16],-0.0519
same,composite z-score,[17],0.865
same,composite z-score,[18],2.37
same,composite z-score,[19],2.06
same,composite z-score,[20],-0.123
C=CCNC(=O)[C@H]1[C@@H]2C(=O)O[C@@H](c3ccccc3)[C@@H](c3ccccc3)N2[C@@H](c2ccc(O)cc2)[C@]12C(=O)Nc1ccc(C#CC3=CCCCC3)cc12,composite z-score,[1],1.14
same,composite z-score,[2],0.593
same,composite z-score,[3],0.662
same,z-score,[4],0.622 (inactive)
same,composite z-score,[5],0.703
same,composite z-score,[6],1.13
same,composite z-score,[7],0.859
same,composite z-score,[8],0.696
same,composite z-score,[9],0.909
same,composite z-score,[10],1.31
same,composite z-score,[11],1.32
same,z-score,[12],-1.83
same,composite z-score,[13],0.71
same,composite z-score,[14],0.887
same,composite z-score,[15],0.571
same,composite z-score,[16],0.163
same,composite z-score,[17],0.951
same,composite z-score,[18],0.587
same,composite z-score,[19],1.11
same,composite z-score,[20],0.491
C[C@@H](OCc1ccccc1)C1NC(=O)[C@@]23C(=O)N[C@@H](Cc4ccccc4)C2[C@H](C)[C@@]2(C)O[C@H]2C3/C=C/C/C=C\CNC(=O)[C@H](Cc2ccccc2)NC1=O (stereo not given in full),composite z-score,[1],0.21
same,composite z-score,[2],-0.288
same,composite z-score,[3],-0.743
same,z-score,[4],-0.708 (inactive)
same,composite z-score,[5],1.35
same,composite z-score,[6],0.297
same,composite z-score,[7],0.12
same,composite z-score,[8],0.869
same,composite z-score,[9],0.443
same,composite z-score,[10],1.08
same,composite z-score,[11],-0.677
same,z-score,[12],-0.963
same,composite z-score,[13],0.226
same,composite z-score,[14],-0.629
same,composite z-score,[15],-1.15
same,composite z-score,[16],-0.035
same,composite z-score,[17],-0.304
same,composite z-score,[18],-0.289
same,composite z-score,[19],0.252
same,composite z-score,[20],-0.753
